# Reference: the supplement of paper PMC6607015
# Where a name gives a salt, the structure may show the parent alone.
# What was measured:
# Settings in all cases: compound concentration in added solution (µM; 5 µl added to 20 µl cells): 10; 18 h
# A431 [1] = experiment: LBPA endosome anti-LBPA integrated intensity (sum per cell), Z-score; higher = more LBPA staining
# In short: (§1)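 The data are Z-scores, normalised in AcuityXpress, of integrated LBPA or filipin intensity in each cell, either whole-cell or restricted to LBPA endosomes. HeLa MZ or A431 cells, 3,500 per well in 20 µl, were seeded onto 5 µl of 10 µM compound solution in duplicate 384-well plates and incubated 18 h. Fixed cells were stained and imaged, with intensities extracted by MetaXpress segmentation.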
# HeLa MZ [2] = experiment: as above
# In short: as §1
# A431 [3] = experiment: whole-cell filipin (free cholesterol) integrated intensity, Z-score; higher = more cholesterol staining
# In short: as §1
# HeLa MZ [4] = experiment: as above
# In short: as §1
# A431 [5] = experiment: filipin (cholesterol) integrated intensity within LBPA endosomes, Z-score; higher = more cholesterol in LBPA endosomes
# In short: as §1
# HeLa MZ [6] = experiment: as above
# In short: as §1
SMILES,LBPA endosome anti-LBPA integrated intensity (z-score) (A431 [1]),LBPA endosome anti-LBPA integrated intensity (z-score) (HeLa MZ [2]),whole-cell filipin (z-score) (A431 [3]),whole-cell filipin (z-score) (HeLa MZ [4]),filipin (z-score) (A431 [5]),filipin (z-score) (HeLa MZ [6])
CN1C[C@H](C(=O)N[C@]2(C)O[C@@]3(O)[C@@H]4CCCN4C(=O)[C@H](Cc4ccccc4)N3C2=O)C[C@@H]2c3cccc4[nH]cc(c34)C[C@H]21 [Dihydroergotamine tartrate],2.74,2.55,1.06,0.225,1.48,1.1
Clc1ccc(C(OCCN2CCCCC2)c2ccccc2)cc1 (stereo unspecified) [Cloperastine hydrochloride],3.12,1.44,1.35,-0.495,2.83,0.777
Oc1ccc2c3c1O[C@H]1[C@@H](O)CC[C@@]4(O)[C@@H](C2)N(CC2CCC2)CC[C@]314 [Nalbuphine hydrochloride],-0.515,-0.32,-0.797,-0.749,-0.572,-0.371
Oc1cc(Cl)ccc1Oc1ccc(Cl)cc1Cl [Triclosan],-0.463,0.177,-0.0345,3.99,-0.336,-0.129
CC(=O)OC1CN2CCC1CC2 (stereo unspecified) [Aceclidine Hydrochloride],-0.622,-1.07,-0.642,0.0664,-0.61,-0.54
C[N+]1([O-])[C@@H]2C[C@@H](OC(=O)[C@H](CO)c3ccccc3)C[C@H]1[C@@H]1O[C@@H]12 (stereo partly specified) [Scopolamin-N-oxide hydrobromide],-0.692,-1.8,-1.01,-0.711,-0.67,-0.618
Fc1ccc(C(OCCN2CCN(CCCc3ccccc3)CC2)c2ccc(F)cc2)cc1,3.21,,1.65,,2.65,
CCC1(c2cccc(O)c2)CCCCN(C)C1 (stereo unspecified) [Meptazinol hydrochloride],-0.527,-0.173,0.166,-0.306,-0.402,-0.0124
CCC1=C[C@H]2CN3CCc4c([nH]c5ccccc45)[C@](C(=O)OC)(C2)[C@H]13 [Catharanthine],0.776,1.57,1.16,0.581,0.958,0.861
COP(=O)(OC)C(O)C(Cl)(Cl)Cl (stereo unspecified) [Trichlorfon],-0.479,-0.711,-1.16,-1.48,-0.56,-0.592
CC(C)(N)Cc1ccccc1 [Phentermine hydrochloride],-0.333,0.854,0.392,0.563,-0.29,-0.0575
O=c1[nH]c2ccccc2n1C1CCN(CCCC(c2ccc(F)cc2)c2ccc(F)cc2)CC1 [Pimozide],0.798,0.814,0.271,-0.393,0.65,0.34
O=[N+]([O-])O[C@@H]1CO[C@H]2[C@@H]1OC[C@@H]2O [Isosorbide mononitrate],-0.416,-0.118,0.0855,-0.408,-0.35,-0.464
COc1ccc(OC)c(C(O)C(C)N)c1 (stereo unspecified) [Methoxamine hydrochloride],-0.442,0.415,-0.614,-0.834,-0.515,-0.513
COc1ccc2c(c1)[C@]13CCCC[C@@H]1[C@H](C2)N(C)CC3 [Dextromethorphan hydrobromide monohydrate],-0.375,0.494,-0.0383,0.286,-0.149,0.237
O=C(O)CCCc1ccc(N(CCCl)CCCl)cc1 [Chlorambucil],-0.184,1.86,1.33,2.72,-0.393,-0.471
CC(C)CC(N(C)C)C1(c2ccc(Cl)cc2)CCC1 (stereo unspecified) [Sibutramine HCl],-0.608,0.271,-0.397,-0.373,-0.534,-0.424

SMILES,LBPA endosome anti-LBPA integrated intensity (z-score) (A431 [1]),LBPA endosome anti-LBPA integrated intensity (z-score) (HeLa MZ [2]),whole-cell filipin (z-score) (A431 [3]),whole-cell filipin (z-score) (HeLa MZ [4]),filipin (z-score) (A431 [5]),filipin (z-score) (HeLa MZ [6])
C[C@]12CCC(=O)C=C1C=C[C@@H]1[C@@H]2CC[C@@]2(C)[C@H]1CC[C@@]2(O)CCC(=O)O [Canrenoic acid potassium salt],-0.568,-1.1,-1.15,-1.15,-0.611,-0.819
O=C(NCNC(=O)NC1C(=O)NC(=O)N1CO)NC1C(=O)NC(=O)N1CO (stereo unspecified) [Imidurea],-0.433,0.0233,-0.35,-0.63,-0.459,-0.511
NC(=O)CN1CCCC1=O [Piracetam],-0.558,-0.0728,-0.653,-0.301,-0.56,-0.514
CN1[C@@H]2CC[C@H]1C[C@@H](OC(=O)C(CO)c1ccccc1)C2 (stereo partly specified) [Atropine sulfate monohydrate],-0.568,-0.87,-0.533,-0.945,-0.5,-0.345
CC(Cc1ccccc1)NCCC(c1ccccc1)c1ccccc1 (stereo unspecified) [Prenylamine lactate],,1.19,,1.27,,2.44
CCOC(=O)c1cncn1[C@H](C)c1ccccc1 [Etomidate],-0.611,-1.14,-0.618,-0.784,-0.487,-0.672
C[N+](C)(C)CCCCCCCCCC[N+](C)(C)C [Decamethonium bromide],-0.547,-1.08,0.0371,0.872,-0.372,-0.446
CC(O)(CS(=O)(=O)c1ccc(F)cc1)C(=O)Nc1ccc(C#N)c(C(F)(F)F)c1 (stereo unspecified) [Bicalutamide],-0.376,-0.104,-0.0253,0.26,-0.405,-0.188
O=C1CC[C@@]2(O)[C@H]3Cc4ccc(O)c5c4[C@@]2(CCN3CC2CC2)[C@H]1O5 [Naltrexone hydrochloride dihydrate],-0.577,-0.427,-0.831,-1,-0.48,-0.466
CC[C@@]1([C@@H]2O[C@@H]([C@H]3O[C@@](O)(CO)[C@H](C)C[C@@H]3C)C[C@@H]2C)CC[C@H]([C@]2(C)CC[C@]3(C[C@H](O)[C@@H](C)[C@@H]([C@@H](C)[C@@H](OC)[C@H](C)C(=O)O)O3)O2)O1 [Monensin sodium salt],,-0.505,,-1.99,,0.206
c1ccc2c(c1)OCC(C1=NCCN1)O2 (stereo unspecified) [Idazoxan hydrochloride],-0.313,0.376,-0.115,-0.982,-0.462,-0.278
C[N+]1(C)CCOC(O)(c2ccc(-c3ccc(C4(O)C[N+](C)(C)CCO4)cc3)cc2)C1 (stereo unspecified) [Hemicholinium bromide],-0.629,-1.27,-0.551,-0.638,-0.55,-0.667
CN1[C@@H]2CC[C@H]1C[C@@H](OC1c3ccccc3CCc3ccccc31)C2 [Deptropine citrate],3.21,1.46,1.8,-0.333,2.68,1.23
CC(C)N(CCC(C(N)=O)(c1ccccc1)c1ccccn1)C(C)C (stereo unspecified) [Disopyramide],-0.423,0.142,-0.822,-0.537,-0.461,-0.294
O=c1c2ccccc2[se]n1-c1ccccc1 [Ebselen],-0.435,-0.608,-0.31,-0.0059,-0.372,-0.243
COc1ccc(CCN2CCC(Nc3nc4ccccc4n3Cc3ccc(F)cc3)CC2)cc1 [Astemizole],,-0.627,,-1.11,,2.12
